{"source": "PubChem BioAssay AID504604", "about": "(National Center for Advancing Translational Sciences (NCATS), 2011)", "test": "Quantitative high throughput screen to test activity of anti-malarial compounds in the Dd2 strain of Plasmodium Falciparum", "settings": "P. falciparum Dd2 in RBCs, SYBR Green growth, 72 h", "description": "NIH Molecular Libraries Probe Production Network [MLPCN] NIH Chemical Genomics Center [NCGC] MLPCN Grant: R21 NS059500 Assay Provider: David Fidock and Eric Ekland, Columbia University The goal of this screen is to measure the ability of a set of anti-malarial compounds to inhibit the Dd2 strain of P. falciparum. These compounds have been screened in a delayed death phenotype assay and have been identified as inhibitors of the delated death phenotype, by inhibiting the development of the apicoplast in the malarial parasite Plasmodium falciparum (described below) The biochemical processes that make this organelle essential for erythrocytic stage parasites are not well understood. However, antibiotics, such as azithromycin and tetracycline, which target the apicoplast translational machinery, have a potent antimalarial effect. […] We have developed a cell-based assay that measures parasite growth based on the expression of an integrated copy of a firefly luciferase reporter. To detect small molecules that cause this 'delayed death' phenotype, erythrocytes infected with the luciferase-expressing parasites were incubated with compounds for either one or two generations, corresponding to 48 and 96 hours, respectively. […] Growth inhibition is detected by a decrease in luciferase activity […]", "note": "Calls of active or inactive are those of the source. Calls follow the shape of the dose curve; as a rule, active = well fitted inhibition curve with a large enough effect; inconclusive = small, poorly fitted or top-dose-only effect; inactive = flat fitted curve, though single readings scatter.", "data": [{"smiles": "COc1ccc(COC[C@H](C)N2C[C@@H](C)[C@H](CN(C)S(=O)(=O)c3ccc(F)cc3)OCCCC[C@H](C)Oc3ccc(NC(=O)Nc4ccccc4)cc3C2=O)cc1", "values": [{"measurement": "Potency", "result": "0.0142 µM (active)"}]}, {"smiles": "C[C@@H]1CN([C@@H](C)CO)C(=O)c2cc(NC(=O)Nc3ccccc3)ccc2O[C@@H](C)CCCCO[C@H]1CN(C)C(=O)Oc1ccccc1", "values": [{"measurement": "Potency", "result": "8.96 µM (active)"}]}]}
